Pf growth 48h = P. falciparum growth inhibition at 48 hours (one generation); P. falciparum luciferase growth in erythrocytes, 48 h; Potency, µM (titrated, usually from 28.7 µM), without a hit: at the highest dose activity change, negative = inhibition, most hits filed as inhibitors; hit rate 5.9% among 310,000; further: potency means the concentration at half of the fitted maximal effect; on the % scale 0 is the no-effect control and ±100 the full control effect
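In quantitative HTS format, infected erythrocytes bearing luciferase-reporter parasites were treated for a single generation at 37 C. Luminescence after adding detection reagent served as the growth measure.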
CHX counter = counter-screen for Shiga toxin inhibitors: cycloheximide protein synthesis inhibition. max response, %. cell reporter, cycloheximide protein synthesis inhibition counterscreen. hit rate 12% among 300,000; in the data active means max response mostly above about 13%, no sharp cut-off; inactive means mostly below about 14%; further: read at 38.3 µM for the half of the compounds with a filed dose; 0% is about no effect
HCMV antiviral = human cytomegalovirus inhibition; HFF cells, HCMV-luciferase reporter, 72 h; active compounds read low; activity change, negative = inhibition, % at 57.5 µM; hit rate 4.5% among 410,000; in the data active means activity change below about -60%; inconclusive means no clear call, values can overlap the other calls; inactive means above about -39%; further: on the % scale 0 is the no-effect control and ±100 the full control effect
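Two-dose cell screen: HFF monolayers treated with compounds and infected with luciferase-expressing HCMV at 1 PFU/cell, 72 h at 37C, then lysed for luciferase measurement.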
Shiga inhibitor = Shiga toxin inhibition; Vero cells, Shiga toxin protein synthesis inhibition reporter; hit rate 9.2% among 290,000; inhibition, % at 38.7 µM; in the data active means inhibition mostly above about 28%, no sharp cut-off; inactive means mostly below about 43%; further: 0% is about no effect
Pf growth 96h = inhibits malaria parasite growth, 96 h. P. falciparum luciferase reporter growth, 96 h. Potency, µM (titrated, usually from 28.7 µM), inactives show at the highest dose activity change, negative = inhibition, usual class: inhibitors. hit rate 6.9% among 320,000. AID 504834; further: potency means the concentration at half of the fitted maximal effect; on the % scale 0 is the no-effect control and ±100 the full control effect
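Readout is luminescence from an integrated firefly luciferase in P. falciparum. Red cells, 2% hematocrit and 0.05% parasitemia final, were cultured with compound through two parasite generations (96 hours) at 37 C, 5% CO2.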
Active calls of the source: *; ? = inconclusive; · = not tested or not shown; [ ] = another dose, or the depositor's remark. Compounds with a hit are over-represented: about 20% of the library has one in this group of screens. Unless noted, the call rests on the fitted dose curve; in most records, active means well fitted inhibition curve with a large enough effect; inconclusive means small, poorly fitted or top-dose-only effect, or another doubt; inactive means no such curve, though single readings can be large or run the other way.

SMILES	Pf growth 48h	CHX counter	HCMV antiviral	Shiga inhibitor	Pf growth 96h
Oc1cccc2c(NC(=S)Nc3ccc(SC(F)F)cc3)cccc12	45%	82*	40	135*	86%
O=c1cc(N2CCCCC2)c2ccccc2o1	19%	2	-28	-1	-45%[5.75 µM]
O=C(NCCO)c1cc2c([nH]c3ccccc32)c(-c2ccc(F)cc2)n1	?	-1	-35	1	15µM*
O=c1cc(CCc2ccccc2)oc2cccc(O)c12	·	·	0	·	·
CCC1(C)Cc2c(sc3nc(SCC(=O)O)[nH]c(=O)c23)CO1 (centres undefined)	19%	-4	-7	11	8.3µM*
Cc1ccccc1N(CC(=O)N1CCN(Cc2ccccc2)CC1)S(C)(=O)=O	·	·	-22	·	·
Cc1cc(C(=O)OCC(=O)N(C)c2c(N)n(Cc3ccccc3)c(=O)[nH]c2=O)c(C)n1-c1ccccc1	?	·	-22	·	?
Cc1cccc(/C=C/c2onc(C)c2[N+](=O)[O-])n1	·	·	-109*	·	·
Cc1cc(NC(=O)CCCN2C(=O)/C(=C\c3cccs3)SC2=S)no1	-3%	-3	-34	5	0%
CC1(C(=O)NS(=O)(=O)Cc2ccccc2C(F)(F)F)CCN1C(=O)C/C=C/c1ccccc1 (centres undefined)	·	·	25	·	·
COc1ccc(Cl)cc1C(=O)NNC(=O)CSc1nncn1C	·	·	-91*	·	·
CN(C)/C=N/NC(=O)c1ccccc1	?	4	-12	31	57%
O=c1c2ccccc2sn1-c1ccc(S(=O)(=O)N2CCCC2)cc1	?	7	0	8	0%
Cc1ccccc1-n1nc(C)c2cc(C(=O)N3CCN(S(=O)(=O)c4ccc(F)cc4)CC3)sc21	4.7µM*	9	-22	-7	·
CN(CC(=O)Nc1ccc(F)c(F)c1F)C(=O)c1ccc2c(c1)OCCO2	33%	·	-29	·	20%
COc1ccccc1/C=C/C=N/NC(=O)c1cccs1	?	44*	-11	116*	-19%
O=C(Nc1nc2c(s1)CCCC2)c1cccs1	153%	27*	0	-11	-6%
CC(C)Sc1ncc(Cl)c(C(=O)N(Cc2ccc(N(C)C)cc2)C2CCS(=O)(=O)C2)n1 (centres undefined)	·	·	-3	·	·
CC(C)c1ccccc1NC(=O)C1C2C=CC(C2)C1C(=O)O (centres undefined)	19%	-1	18	-3	?
COC(=O)N/N=C/c1cc(OC)c(O)c([N+](=O)[O-])c1	7%	92*	-12	77*	-2%
CCOC(=O)[C@]12CCC=C1N(Cc1ccc(Cl)cc1Cl)C(=O)[C@H](CC(=O)NCc1ccccc1)C2	·	·	-9	·	·
CCOc1ccc(-c2cn3ccccc3n2)cc1[N+](=O)[O-]	142%	38*	83	67*	122%
CCCCc1c(CCC)c(=N)c2ccccc2n1C	?	2	-98*	7	1%
Cc1cc(C)cc(NC(=O)COc2ccc3c(C)c(Cc4ccccc4)c(=O)oc3c2)c1	8.3µM*	-3	·	-10	?
Cc1ccc(S(=O)(=O)NCC(=O)N(CC(=O)NCc2ccco2)Cc2ccco2)cc1	3%	-2	8	26	13µM*
SMILES	Pf growth 48h	CHX counter	HCMV antiviral	Shiga inhibitor	Pf growth 96h
CC(=O)Nc1ccc(S(=O)(=O)NNC(=O)COc2cccc3ccccc23)cc1	9%	-1	8	1	?
O=C(CSc1ccc(-c2cccs2)nn1)c1cccs1	46%	46*	-9	104*	10%
Cc1onc(-c2c(F)cccc2Cl)c1C(=O)Nc1sc2c(c1C#N)CCC(C(C)(C)C)C2 (centres undefined)	6.6µM*	-2	-9	-19	?
CCc1ccc(NC2=CC(=O)C(=O)c3ccccc32)cc1	0.083µM*	·	-14	·	0.074µM*
COc1cc(OC)c(NC(=O)CCn2cnc3onc(-c4ccc(F)cc4)c3c2=O)cc1Cl	·	·	-9	·	·
CC(C)(C)C(=O)N1CCN(c2nc3c(F)cccc3s2)CC1	·	·	-9	·	·
COc1cccc(CN2CCC(Oc3ccc(C(=O)NCc4ccccn4)cc3)CC2)c1O	?	-1	-22	-4	6.6µM*
COc1ccc(C)cc1NCc1ccc([N+](=O)[O-])cc1	-27%	1	-15	·	?
CC(C)C[C@@H](C)C(=O)N(Cc1ccccc1)c1ccccc1	-6%	·	?	·	?
O=C1c2ccccc2C(=O)C1c1ccncc1	227%	22*	191	46	·
COCCNC(=O)CSc1ccc(C)cc1	12%	-3	15	5	?
O=C(O)[C@@H]1CCCN1C(=O)c1ccccc1N1C(=O)[C@@H]2Cc3c([nH]c4ccccc34)C(c3cccc(Cl)c3)N2C1=O (some centres undefined)	?	-3	14	-2	10µM*
Cc1ccc(-n2nc3c(=O)n(CC(=O)NCCc4ccco4)nc(C)c3c2C)cc1	25%	17	0	-15	8.3µM*
Cc1cc(NC(=O)NCc2ccccc2)c(=O)n(Cc2ccccc2F)c1	8%	2	-17	-5	?
O=C(COC(=O)c1ccccc1)Nc1ccccc1Br	0%	40*	-9	65*	5%
CCCCCC(=O)N[C@@H](c1ccccc1)[C@@H](O)C(=O)O[C@H]1C[C@@]2(O)[C@@H](OC(=O)c3ccccc3)C3[C@](C)(C(=O)[C@H](O)C(=C1C)C2(C)C)[C@@H](OC1OCC(O)C(O)C1O)C[C@H]1OC[C@@]31OC(C)=O (some centres undefined)	?	3	-35	3	0.17µM*
CC1(C(=O)NS(=O)(=O)c2ccccc2Cl)CCN1C(=O)C1(c2ccccc2)CCCC1 (centres undefined)	·	·	0	·	·
Cc1occc1C(=O)Nc1cccc(/C=C/C(=O)O)c1	·	·	-19	·	·
CC(=O)NC(c1cc(Cl)c2cccnc2c1O)C(C)C (centres undefined)	3.7µM*	·	-98*	·	10µM*
CC(C)CNC(=S)Nc1ccc(Oc2ccccc2)cc1	5%	21*	-63*	23	5.2µM*
CC(=O)c1sc(NC(=O)c2ccco2)nc1-c1ccccc1	·	21*	·	65*	108%
CS(=O)(=O)N1CCC(N2CCN(Cc3ccc(F)cc3)C(=O)C2=O)CC1	·	·	3	·	·
O=C(NCc1cccc(Cl)c1)C1CCCN(c2ncnc3c2nc2n3CCCCC2)C1 (centres undefined)	?	-2	-67*	-4	?
O=C(CSc1ncn[nH]1)NCCCc1ccccc1	7%	-3	1	-4	·
